# Results: PubChem BioAssay
# Several values for one entry are separate records, joined by “and”; a condition that tells them apart may be missing. Identical values can stand only once. Some compounds were tested as several samples or in several runs, with calls that do not always agree. Activity calls are given as the source filed them.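 How the source made its calls, unless noted: active means normalized viability below 100% at a tested concentration; inactive means the rest.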
# Key:
# [1] = compounds altering viability of human ES cells (AID 493140; call rule not given here;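 further: cells exposed to compounds for four days before counting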); details: human embryonic stem cell survival screen; stronger effect = higher value
# [2] = chitosan synthesis blockers in C. neoformans – flow cytometry, Cibacron Brilliant Red staining (AID 1347148; call rule not given here;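 further: compound exposure lasted three days at 37 degrees C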); details: Cryptococcus neoformans chitosan, stronger effect = lower value; at 10 µM unless noted
# [3] = compounds altering HSF1 focus formation in cells – imaging, Selleck Cancer Library (AID 1347162; in the data active means plate-normalised HSF1 focus index below about 0.46); details: human cells, HSF1 nuclear foci imaging, at 10 µM; SSMD: measured here: HSF1 foci SSMD mean; cell count: measured here: cell number; plate-normalised HSF1 focus index: stronger effect = lower value
# [4] = blockers of cellular phospholipid synthesis – cell-based, LOPAC library, screen 4, primary screen (AID 1347384; call rule not given here); details: animal cells, phospholipid biosynthesis inhibition screen; at 10 µM
# [5] = drug combination growth inhibition, ovarian cancer – cell-based, oncology-focused library, rucaparib conditional, profiling panel (AID 1508598); details: patient-derived ovarian cancer cells, CellTiter-Glo viability, 144 h, stronger effect = lower value
compound,measurement,setting,value
Nc1ncnc2c1c(I)cn2C1OC(CO)C(O)C1O (configuration not stated),survival,[1],7.5 (inactive)
same,fold fluorescence,[2],3.83 [at 127.5 µM] (inactive)
COC1=C2C[C@H](C)C[C@@H](OC)[C@@H](O)[C@H](C)/C=C(\C)[C@@H](OC(N)=O)[C@H](OC)/C=C\C=C(/C)C(=O)NC(=CC1=O)C2=O,fold fluorescence,[2],25.2 [at 89.2 µM] (inactive)
C=C1/C(=C/C=C2\CCC[C@]3(C)[C@@H]([C@H](C)/C=C/[C@@H](C)C(C)C)CC[C@@H]23)C[C@@H](O)C[C@@H]1O,SSMD,[3],1.3
same,cell count,[3],6600
same,plate-normalised HSF1 focus index,[3],1.07 (inactive)
CC1=NN(c2cccc(C(=O)O)c2)C(=O)/C1=C\c1ccc(-c2ccc(Cl)c(C(=O)O)c2)o1,outcome,[4],inactive
CCCCCc1ccc(/C=C/C(=O)Nc2cc(Cl)ccc2C(=O)O)cc1,outcome,[4],inactive
OC[C@H]1O[C@@H](n2cnc3c2NC=NC[C@H]3O)CC1O (some centres not stated),SSMD,[3],3.2
same,cell count,[3],7070
same,plate-normalised HSF1 focus index,[3],1.17 (inactive)
COCCNC(=O)COc1ccc(OCCNC[C@H](O)COc2ccccc2)cc1,outcome,[4],inactive
O=CN(O)CCCP(=O)(O)O,outcome,[4],inactive
CCOC(=O)CN1C(=O)c2ccc3c4c(ccc(c24)C1=O)C(=O)N(CC(=O)OCC)C3=O,outcome,[4],inactive
Nc1ncnc2c1ncn2[C@@H]1O[C@H](COP(=O)(O)CP(=O)(O)OP(=O)(O)O)[C@H](O)C1O (some centres not stated),outcome,[4],inactive
CO[C@H]1C[C@@H]2CC[C@@H](C)[C@@](O)(O2)C(=O)C(=O)N2CCCC[C@@H]2C(=O)OC([C@H](C)C[C@@H]2CC[C@@H](OC(=O)C(C)(CO)CO)[C@H](OC)C2)CC(=O)[C@H](C)/C=C(\C)[C@@H](O)[C@@H](OC)C(=O)[C@H](C)C[C@H](C)/C=C/C=C/C=C/1C (some centres not stated),outcome,[4],inactive
N#CC[C@@H](C1CCCC1)n1cc(-c2ncnc3[nH]ccc23)cn1,SSMD,[3],2.05
same,cell count,[3],7030
same,plate-normalised HSF1 focus index,[3],1.12 (inactive)
same,viability,"[5]; at 0.000305 µM, OCI-C5x cells, with rucaparib 10 µM, 100% = cells with rucaparib alone",113% (inactive) and 107% (inactive)
same,viability,"[5]; at 0.000305 µM, OCI-C5x cells, without rucaparib",113% (inactive) and 115% (inactive)
same,viability,"[5]; at 0.000305 µM, OCI-P5x cells, with rucaparib 20 µM, 100% = cells with rucaparib alone",90.3% (active) and 57.2% (active)
same,viability,"[5]; at 0.000305 µM, OCI-P5x cells, without rucaparib",67.6% (active) and 15.7% (active)
same,viability,"[5]; at 0.00122 µM, OCI-C5x cells, with rucaparib 10 µM, 100% = cells with rucaparib alone",104% (inactive) and 71.4% (active)
same,viability,"[5]; at 0.00122 µM, OCI-C5x cells, without rucaparib",116% (inactive) and 58.3% (active)
same,viability,"[5]; at 0.00122 µM, OCI-P5x cells, with rucaparib 20 µM, 100% = cells with rucaparib alone",75.9% (active) and 50.4% (active)
same,viability,"[5]; at 0.00122 µM, OCI-P5x cells, without rucaparib",29.2% (active) and 17% (active)
same,viability,"[5]; at 0.00488 µM, OCI-C5x cells, with rucaparib 10 µM, 100% = cells with rucaparib alone",115% (inactive) and 102% (inactive)
same,viability,"[5]; at 0.00488 µM, OCI-C5x cells, without rucaparib",114% (inactive) and 116% (inactive)
same,viability,"[5]; at 0.00488 µM, OCI-P5x cells, with rucaparib 20 µM, 100% = cells with rucaparib alone",107% (inactive) and 105% (inactive)
same,viability,"[5]; at 0.00488 µM, OCI-P5x cells, without rucaparib",106% (inactive) and 105% (inactive)
same,viability,"[5]; at 0.0195 µM, OCI-C5x cells, with rucaparib 10 µM, 100% = cells with rucaparib alone",109% (inactive) and 100% (inactive)
same,viability,"[5]; at 0.0195 µM, OCI-C5x cells, without rucaparib",99.4% (active) and 104% (inactive)
same,viability,"[5]; at 0.0195 µM, OCI-P5x cells, with rucaparib 20 µM, 100% = cells with rucaparib alone",99.9% (active) and 99.8% (active)
same,viability,"[5]; at 0.0195 µM, OCI-P5x cells, without rucaparib",99.4% (active) and 104% (inactive)
same,viability,"[5]; at 0.0781 µM, OCI-C5x cells, with rucaparib 10 µM, 100% = cells with rucaparib alone",112% (inactive) and 100% (inactive)
same,viability,"[5]; at 0.0781 µM, OCI-C5x cells, without rucaparib",113% (inactive) and 109% (inactive)
same,viability,"[5]; at 0.0781 µM, OCI-P5x cells, with rucaparib 20 µM, 100% = cells with rucaparib alone",100% (inactive) and 96.9% (active)
same,viability,"[5]; at 0.0781 µM, OCI-P5x cells, without rucaparib",101% (inactive) and 102% (inactive)
same,viability,"[5]; at 0.313 µM, OCI-C5x cells, with rucaparib 10 µM, 100% = cells with rucaparib alone",105% (inactive) and 98.1% (active)
same,viability,"[5]; at 0.313 µM, OCI-C5x cells, without rucaparib",106% (inactive) and 111% (inactive)
same,viability,"[5]; at 0.313 µM, OCI-P5x cells, with rucaparib 20 µM, 100% = cells with rucaparib alone",100% (inactive) and 90.7% (active)
same,viability,"[5]; at 0.313 µM, OCI-P5x cells, without rucaparib",96.4% (active) and 98.4% (active)
same,viability,"[5]; at 1.25 µM, OCI-C5x cells, with rucaparib 10 µM, 100% = cells with rucaparib alone",117% (inactive) and 101% (inactive)
same,viability,"[5]; at 1.25 µM, OCI-C5x cells, without rucaparib",108% (inactive) and 109% (inactive)
same,viability,"[5]; at 1.25 µM, OCI-P5x cells, with rucaparib 20 µM, 100% = cells with rucaparib alone",97.5% (active) and 88.1% (active)
same,viability,"[5]; at 1.25 µM, OCI-P5x cells, without rucaparib",96% (active) and 91.3% (active)
same,viability,"[5]; at 5 µM, OCI-C5x cells, with rucaparib 10 µM, 100% = cells with rucaparib alone",133% (inactive) and 122% (inactive)
same,viability,"[5]; at 5 µM, OCI-C5x cells, without rucaparib",115% (inactive) and 130% (inactive)
same,viability,"[5]; at 5 µM, OCI-P5x cells, with rucaparib 20 µM, 100% = cells with rucaparib alone",83.7% (active) and 82.4% (active)
same,viability,"[5]; at 5 µM, OCI-P5x cells, without rucaparib",86.9% (active) and 86.2% (active)
C[C@@H]1CCN(C(=O)C(CCCN=C(N)N)NS(=O)(=O)c2cccc3c2NC[C@H](C)C3)C(C(=O)O)C1 (some centres not stated),outcome,[4],inactive
CO/N=C(\C(=O)N[C@@H]1C(=O)N2C(C(=O)O)=C(CSc3nc(=O)c(=O)[nH]n3C)CSC12)c1csc(N)n1 (some centres not stated),outcome,[4],inactive
C=CC1=C(C)c2cc3[nH]c(cc4nc(cc5[nH]c(cc1n2)c(C)c5CCC(=O)O)C(CCC(=O)O)=C4C)c(C)c3C=C,outcome,[4],inactive
COc1ccc(Cc2nn3c([C@@H](CCCc4ccccc4)[C@@H](C)O)nc(C)c3c(=O)[nH]2)cc1OC,SSMD,[3],2.11
same,cell count,[3],7160
same,plate-normalised HSF1 focus index,[3],1.12 (inactive)
